We go through five compounds from PubChem BioAssay.

The nature of experiment [1]: rapamycin-like changes in RPL19A-GFP expression – cell-based, S. cerevisiae, multiplex flow cytometry, primary screen (AID 1862; in the data active = percent of DMSO control GFP below about 86%;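 note: lower values mimic rapamycin by blocking the RPL19A rise seen in DMSO cells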). The following applies: S. cerevisiae RPL19A-GFP strain, flow cytometry fluorescence, 3 h; at 10 µM; stronger effect = lower value. (In flow cytometry, cells or beads pass a laser one at a time.)
A short description of experiment [2]: TOR pathway GLN3 branch reporter MEP2-GFP changes – S. cerevisiae, multiplex flow cytometry, primary screen (AID 1867;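 active = GFP response, as percent of the DMSO control, above the screen-wide mean plus 3 SD, about 139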;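 note: median GFP channel fluorescence of barcode-gated MEP2-GFP cells measured by flow cytometry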). The settings on record: S. cerevisiae MEP2-GFP strain, 3 h, at 10 µM, stronger effect = higher value, 100% means same as DMSO wells.
A short description of experiment [3]: TOR pathway RTG branch CIT2 reporter changes – S. cerevisiae, GFP fusion, multiplex flow cytometry, primary screen (AID 1870;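 active = percent response above a set limit, the screen-wide mean plus 3 SD, cut at about 130% in these data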;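 note: barcoded CIT2-GFP strain pooled with four other GFP strains with rapamycin as positive control; median GFP fluorescence per well over plate mean of DMSO wells so 100% = DMSO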). The settings on record: S. cerevisiae CIT2-GFP expression, 3 h, at 10 µM, stronger effect = higher value.
Experiment [4] in a line: TOR pathway LAP4-GFP level changes – S. cerevisiae, multiplex flow cytometry, primary screen (AID 1873;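 active = GFP signal, as percent of the solvent control, above the screen mean plus 3 SD, about 149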). The following applies: S. cerevisiae LAP4-GFP expression, 3 h, at 10 µM, stronger effect = higher value.
The nature of experiment [5]: yeast AGP1-GFP level changes, GLN3 branch – cell-based, multiplex flow cytometry, S. cerevisiae, primary screen (AID 1887;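 active = GFP signal above the screen-wide mean plus 3 SD, that is over about 124.5% of the solvent control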;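 note: AGP1-GFP fusion strain of S. cerevisiae within a five-strain barcoded multiplex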). The settings on record: 3 h, at 10 µM, stronger effect = higher value.
Experiment [6] in a line: reduced mouse 2C T cell binding to pMHC/ICAM-1 vesicles – MLPCN validation set, flow cytometry, LFA-1/ICAM-1 modulator project, pilot screen (AID 2523;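 active = response below a set limit, under 55% cells CD8-positive and vesicle-bound, and CD8 cells' 90th-percentile brightness under 279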;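 for vesicle binding response: mean PE anti-B7-1 fluorescence of CD8+ cells relative to row control; 100% = QL9-loaded vesicles with DMSO vehicle in the same plate row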). The following applies: 2C mouse CD8+ T cells, at 7 µM, stronger effect = lower value; double positive events: measured here: CD8+/vesicle+ event percentage.
For experiment [7], the target named is Integrin beta-1 (Homo sapiens) + Integrin alpha-4 (Homo sapiens) (UniProt P13612+P05556). The experiment is described as follows: alpha4beta1 integrin LIBS antibody binding reduction – U937 cells, HUTS-21 mAb, flow cytometry, validation set, VLA-4 allosteric modulator project, pilot screen (AID 2674;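 active = inhibition above 50%, about 3 SD of the validation set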;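 note: antibody binding induced by the VLA-4 ligand LDV present at three times its Kd; 0% = LDV ligand with antibody and no compound and 100% = antibody without LDV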). The settings on record: HUTS-21 LIBS mAb binding, at 6.7 µM, stronger effect = higher value, binding induced by LDV ligand.

Experiment [8] is described as follows: calorie-restriction mimetic ROS inhibitors, yeast – validation compound set, pilot screen (AID 2706;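 active = superoxide response below 65% of plate, a cut near 3 SD across the whole screen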;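 note: yeast exposed to compound for one week at 30 degrees C before staining; 100% = mean of all compound wells on the same plate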). The following applies: S. cerevisiae aging, superoxide DHE fluorescence; at 10 µM, stronger effect = lower value.
The target in experiment [9] is Beta-adrenergic receptor kinase 1 (Homo sapiens) (UniProt P25098). The experiment can be described thus: GRK2 binders displacing RNA aptamer, biochemical, validation, human GRK2, bead flow cytometry (AID 488806;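 active = aptamer binding inhibition above 30%, about 3 SD of noise from non-fluorescent compounds; inactive = inhibition at or below 30%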). The following applies: bead-bound GRK2, FAM-aptamer displacement, at 10 µM, stronger effect = higher value.
The target in experiment [10] is AP-2 complex subunit beta (Homo sapiens) (UniProt P63010). The experiment can be described thus: beta-arrestin/AP2 interaction blockers – biochemical, validation set, GST-AP2 beads, flow cytometry, pilot screen (AID 504541;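 active = inhibition above 54%, about 3 SD of non-fluorescent compounds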;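 note: AP2 carries R879A mutation and is captured from E. coli lysate; bead-bound FITC arrestin peptide fluorescence measuring arrestin peptide binding to AP2; 0% = DMSO wells and 100% = excess unlabeled arrestin peptide control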). The settings on record: FITC arrestin peptide, at 10 µM, stronger effect = higher value, AP2 beta2 appendage fragment, R879A mutant.
Experiment [11] is described as follows: cytosolic pH regulators acting via V-ATPase – S. cerevisiae, pHLuorin, HTS validation (AID 504600; in the data active = response above about 15%;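 note: plate controls were DMSO for no effect and reference compound for full effect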). The following applies: V-ATPase proton transport, at 10 µM, stronger effect = higher value.
Experiment [12] relates to anti-desmoglein-3 scFv antibody binding to human DSG3. The experiment can be described thus: blockers of pathogenic pemphigus antibody–desmoglein-3 binding – biochemical, validation compound set, bead-based, flow cytometry, pilot screen (AID 588368).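 Note: signal is the median channel fluorescence of bead-bound GFP antibody.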 The settings on record: Protein G beads, DSG3-Fc, scFv-GFP binding, at 10 µM, stronger effect = lower value.
A short description of experiment [13]: Nile Red efflux blockade in pump-expressing yeast – validation compound set, multiplex, phenotypic, pilot screen (AID 588506;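 active = efflux inhibition above 0.42, the validation set average plus 4 SD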;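 note: Nile Red retained in cells so higher fluorescence means more efflux inhibition; 0 = negative control wells and 1 = enniatin B 25 µM full block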). The settings on record: S. cerevisiae pump-expressing triplex, Nile Red efflux flow cytometry; at 10 µM; stronger effect = higher value; the pumps come from Candida albicans.
Experiment [14] has as its target ATP-binding cassette sub-family B member 6 (Homo sapiens) (UniProt Q9NP58). The experiment can be described thus: blockers of ABCB6-driven porphyrin uptake – K562-ABCB6 cells, flow cytometry, validation set, pilot screen (AID 588550;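 active = inhibition above the screen-wide mean plus 3 SD, about 51%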;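 note: 0% = DMSO wells and 100% = benzethonium chloride 70 µM positive control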). The settings on record: K562-ABCB6 porphyrin accumulation, 1 h, at 10 µM, stronger effect = higher value.
A short description of experiment [15]: AML differentiation inducers, ER-HoxA9 marrow cells – cell-based, GFP/MAC1 double positive, flow cytometry, validation set, primary screen (AID 588685;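 active = differentiation response of at least 50%, scaled between solvent and reference control, from cells with both markers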;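 note: compound exposure lasts four days before antibody staining and flow analysis; 0% = DMSO wells and 100% = 5 µM fulvestrant positive control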). The following applies: stronger effect = higher value, normalized: vehicle 0, fulvestrant 100.

Each structure is given as a SMILES string. Inconclusive results are not listed. Activity calls are given as the source filed them.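 Rule for the calls, unless noted: active = binding below the plate cutoff, the plate median minus 3 SD, with a reading above zero; inconclusive = below the plate cutoff but reading exactly zero; inactive = the rest.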 Peptide text beside a SMILES is read from it. * marks the point of attachment. Boc = CC(C)(C)OC(=O)*

Chain of ATP-binding cassette sub-family B member 6 (Homo sapiens) (Q9NP58 whole entry, looked up): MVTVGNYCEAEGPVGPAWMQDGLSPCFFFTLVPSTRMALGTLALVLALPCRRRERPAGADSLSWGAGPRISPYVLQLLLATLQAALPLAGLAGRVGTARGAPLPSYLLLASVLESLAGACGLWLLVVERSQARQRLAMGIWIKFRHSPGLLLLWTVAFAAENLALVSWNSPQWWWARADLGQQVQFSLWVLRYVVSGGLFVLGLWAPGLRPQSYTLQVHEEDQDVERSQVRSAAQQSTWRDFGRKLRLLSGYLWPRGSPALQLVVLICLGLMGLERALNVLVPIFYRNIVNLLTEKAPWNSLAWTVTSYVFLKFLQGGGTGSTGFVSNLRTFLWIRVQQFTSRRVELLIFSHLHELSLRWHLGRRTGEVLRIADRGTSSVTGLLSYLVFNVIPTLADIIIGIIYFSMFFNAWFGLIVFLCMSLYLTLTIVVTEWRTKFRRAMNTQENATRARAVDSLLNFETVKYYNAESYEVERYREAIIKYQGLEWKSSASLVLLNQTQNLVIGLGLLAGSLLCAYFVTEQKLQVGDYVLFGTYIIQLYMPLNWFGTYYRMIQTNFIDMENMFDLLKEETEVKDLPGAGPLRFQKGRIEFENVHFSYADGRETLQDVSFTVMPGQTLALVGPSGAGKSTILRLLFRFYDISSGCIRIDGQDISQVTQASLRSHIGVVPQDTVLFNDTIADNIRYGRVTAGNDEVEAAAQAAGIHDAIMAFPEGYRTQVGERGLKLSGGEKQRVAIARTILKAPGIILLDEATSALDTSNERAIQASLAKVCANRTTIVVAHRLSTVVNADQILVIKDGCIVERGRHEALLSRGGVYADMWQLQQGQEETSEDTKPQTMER
Chain of AP-2 complex subunit beta (Homo sapiens) (P63010 whole entry, looked up, the tested form may be a part, one chain of several): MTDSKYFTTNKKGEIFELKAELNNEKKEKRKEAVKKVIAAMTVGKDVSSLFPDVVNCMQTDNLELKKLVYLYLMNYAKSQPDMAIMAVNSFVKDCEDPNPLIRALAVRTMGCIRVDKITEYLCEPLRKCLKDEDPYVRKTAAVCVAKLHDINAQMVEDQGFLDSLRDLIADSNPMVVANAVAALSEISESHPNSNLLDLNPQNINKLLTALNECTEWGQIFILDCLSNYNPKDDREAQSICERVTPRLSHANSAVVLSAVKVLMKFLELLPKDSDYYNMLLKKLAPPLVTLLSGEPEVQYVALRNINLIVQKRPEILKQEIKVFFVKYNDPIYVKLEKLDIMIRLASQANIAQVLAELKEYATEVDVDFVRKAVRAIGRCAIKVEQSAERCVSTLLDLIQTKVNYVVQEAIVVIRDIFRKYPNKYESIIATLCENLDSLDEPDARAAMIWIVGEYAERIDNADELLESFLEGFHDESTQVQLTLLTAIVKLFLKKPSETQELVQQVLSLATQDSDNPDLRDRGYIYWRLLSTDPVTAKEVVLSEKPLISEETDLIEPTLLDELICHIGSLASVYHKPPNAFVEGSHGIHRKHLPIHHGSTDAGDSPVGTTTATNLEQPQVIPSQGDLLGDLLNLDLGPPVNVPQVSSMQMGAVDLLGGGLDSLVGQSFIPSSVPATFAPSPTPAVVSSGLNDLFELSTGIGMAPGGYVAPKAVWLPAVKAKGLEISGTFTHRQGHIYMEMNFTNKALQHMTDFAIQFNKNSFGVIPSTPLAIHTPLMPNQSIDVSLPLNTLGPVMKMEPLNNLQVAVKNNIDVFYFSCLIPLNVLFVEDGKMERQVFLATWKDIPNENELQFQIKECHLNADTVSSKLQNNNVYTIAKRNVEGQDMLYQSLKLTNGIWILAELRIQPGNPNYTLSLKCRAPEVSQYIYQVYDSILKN
Chain of Beta-adrenergic receptor kinase 1 (Homo sapiens) (P25098 whole entry, looked up): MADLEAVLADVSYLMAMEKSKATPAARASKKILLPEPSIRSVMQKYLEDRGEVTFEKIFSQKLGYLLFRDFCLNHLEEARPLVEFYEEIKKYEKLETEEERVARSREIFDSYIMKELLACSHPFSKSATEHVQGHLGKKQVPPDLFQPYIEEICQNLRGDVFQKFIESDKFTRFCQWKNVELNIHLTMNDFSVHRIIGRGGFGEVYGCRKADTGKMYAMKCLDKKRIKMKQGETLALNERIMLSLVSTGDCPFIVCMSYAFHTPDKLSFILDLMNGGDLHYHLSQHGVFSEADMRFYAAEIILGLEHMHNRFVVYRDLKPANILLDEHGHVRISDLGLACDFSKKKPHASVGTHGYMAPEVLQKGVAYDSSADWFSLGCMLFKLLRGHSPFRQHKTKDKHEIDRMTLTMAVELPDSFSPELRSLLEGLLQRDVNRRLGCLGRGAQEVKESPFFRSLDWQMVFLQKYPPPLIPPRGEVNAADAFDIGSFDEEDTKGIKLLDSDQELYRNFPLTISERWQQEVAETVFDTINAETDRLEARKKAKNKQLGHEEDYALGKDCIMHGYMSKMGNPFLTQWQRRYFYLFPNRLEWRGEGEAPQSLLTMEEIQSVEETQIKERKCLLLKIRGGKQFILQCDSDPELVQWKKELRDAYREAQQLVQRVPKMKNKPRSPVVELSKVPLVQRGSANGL
Chain of Integrin beta-1 (Homo sapiens) + Integrin alpha-4 (Homo sapiens) (P05556 whole entry, looked up): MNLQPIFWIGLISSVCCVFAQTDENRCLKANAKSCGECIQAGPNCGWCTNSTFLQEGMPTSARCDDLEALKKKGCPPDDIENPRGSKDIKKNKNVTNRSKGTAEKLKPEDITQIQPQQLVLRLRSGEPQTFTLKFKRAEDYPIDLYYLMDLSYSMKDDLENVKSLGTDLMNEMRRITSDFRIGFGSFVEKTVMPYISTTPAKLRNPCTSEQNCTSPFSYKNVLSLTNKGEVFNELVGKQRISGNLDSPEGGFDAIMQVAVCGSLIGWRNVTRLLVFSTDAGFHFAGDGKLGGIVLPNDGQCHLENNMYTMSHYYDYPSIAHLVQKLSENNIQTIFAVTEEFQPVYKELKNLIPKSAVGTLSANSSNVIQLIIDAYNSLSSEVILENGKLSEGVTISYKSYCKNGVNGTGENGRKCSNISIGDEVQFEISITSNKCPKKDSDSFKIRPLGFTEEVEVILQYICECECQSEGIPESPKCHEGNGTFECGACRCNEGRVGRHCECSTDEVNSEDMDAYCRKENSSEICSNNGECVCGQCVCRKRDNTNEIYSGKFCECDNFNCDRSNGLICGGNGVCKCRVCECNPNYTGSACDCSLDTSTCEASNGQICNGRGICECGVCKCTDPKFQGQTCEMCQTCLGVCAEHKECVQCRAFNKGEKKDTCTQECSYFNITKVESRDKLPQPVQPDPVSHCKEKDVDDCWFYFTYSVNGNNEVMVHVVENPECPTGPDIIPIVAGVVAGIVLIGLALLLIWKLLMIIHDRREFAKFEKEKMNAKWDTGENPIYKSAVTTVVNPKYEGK
Chain of Integrin beta-1 (Homo sapiens) + Integrin alpha-4 (Homo sapiens) (P13612 whole entry, looked up): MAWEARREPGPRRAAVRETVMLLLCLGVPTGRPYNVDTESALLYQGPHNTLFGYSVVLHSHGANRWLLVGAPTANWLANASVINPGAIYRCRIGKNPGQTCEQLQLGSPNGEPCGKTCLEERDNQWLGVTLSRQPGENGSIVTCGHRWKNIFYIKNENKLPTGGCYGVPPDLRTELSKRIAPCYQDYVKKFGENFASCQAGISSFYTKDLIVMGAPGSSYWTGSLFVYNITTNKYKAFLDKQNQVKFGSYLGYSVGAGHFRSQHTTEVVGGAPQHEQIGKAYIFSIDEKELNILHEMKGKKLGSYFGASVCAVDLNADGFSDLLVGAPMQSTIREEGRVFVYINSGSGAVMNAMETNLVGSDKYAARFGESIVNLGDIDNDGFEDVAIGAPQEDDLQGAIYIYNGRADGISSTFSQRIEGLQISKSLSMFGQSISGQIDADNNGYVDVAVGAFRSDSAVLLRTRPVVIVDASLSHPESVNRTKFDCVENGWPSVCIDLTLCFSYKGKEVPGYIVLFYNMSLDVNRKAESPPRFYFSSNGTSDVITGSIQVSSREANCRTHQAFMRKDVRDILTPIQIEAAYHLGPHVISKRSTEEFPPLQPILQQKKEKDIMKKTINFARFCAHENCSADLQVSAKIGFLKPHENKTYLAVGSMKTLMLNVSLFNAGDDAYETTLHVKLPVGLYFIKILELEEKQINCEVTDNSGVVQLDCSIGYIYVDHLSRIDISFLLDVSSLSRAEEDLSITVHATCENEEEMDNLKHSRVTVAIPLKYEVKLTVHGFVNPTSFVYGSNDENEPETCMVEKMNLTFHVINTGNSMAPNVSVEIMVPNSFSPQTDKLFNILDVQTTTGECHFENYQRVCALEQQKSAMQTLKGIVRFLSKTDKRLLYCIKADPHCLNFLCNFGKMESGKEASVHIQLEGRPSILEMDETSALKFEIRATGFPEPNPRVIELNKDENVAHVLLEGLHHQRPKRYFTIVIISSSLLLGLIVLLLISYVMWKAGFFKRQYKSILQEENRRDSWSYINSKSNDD

One may read the inhibition as the change of the read-out against control, counted positive when it falls. As to `CC(C)CC(NC(=O)C1CCCN1C(=O)OC(C)(C)C)C(=O)NCC(N)=O` (stereo not drawn) (Boc-Pro-Leu-Gly-NH2; configuration not given here), the percent of DMSO control GFP in experiment [1] was 97.3% (inactive). The GFP response vs DMSO in experiment [2] was 98.9% (inactive); in experiment [4], 94.3% (inactive). The percent response of DMSO control in experiment [3] was 92% (inactive). Besides, the GFP response, % of DMSO in [5] is 91.8% (inactive). In addition, the double positive events in [6] turned out to be 62.8%. The vesicle binding response in experiment [6] is 171% (inactive). For the same compound, the inhibition in [7] is -3.97% (inactive); in experiment [10], -1.69% (inactive); in [14], 8% (inactive). Moreover, the superoxide response (% of plate) in experiment [8] is 89.5% (inactive). In addition, the aptamer binding inhibition in [9] is 4% (inactive). The response in [11] was -1.76% (inactive). Further, the binding (% of control) in [12] is 102% (inactive). In addition, the efflux inhibition (fraction of control) in experiment [13] is 0.18 (inactive). The differentiation response in experiment [15] is 19.2% (inactive).

For the compound `NC(=O)OCC(COC(N)=O)c1ccccc1`, the percent of DMSO control GFP in experiment [1] was 104% (inactive). Moreover, the figures for the GFP response vs DMSO in experiment [2] and in [4] were 98.9% (inactive) and 92.3% (inactive), respectively. In experiment [3], the percent response of DMSO control was 102% (inactive). The GFP response, % of DMSO in experiment [5] was 103% (inactive). The compound also displayed a double positive events in [6] of 58.1%. For the same compound, the vesicle binding response in [6] is 160% (inactive). Moreover, the inhibition in experiment [7] is 1.62% (inactive); in experiment [10], -15.7% (inactive); in experiment [14] it was 5% (inactive). The superoxide response (% of plate) in [8] is 92.5% (inactive). Further, the aptamer binding inhibition in experiment [9] is 4% (inactive). Besides, the response in experiment [11] is -9.57% (inactive). Also, in experiment [12], the binding (% of control) was 103% (inactive). Also, in experiment [13], the efflux inhibition (fraction of control) was -0.09 (inactive). The differentiation response in [15] was -1.82% (inactive).

Regarding `Cc1nc(C)c(C)nc1C`, the percent of DMSO control GFP in experiment [1] was 101% (inactive). The values for the GFP response vs DMSO in experiment [2] and in experiment [4] were 101% (inactive) and 100% (inactive), respectively. Moreover, the percent response of DMSO control in experiment [3] was 102% (inactive). The GFP response, % of DMSO in experiment [5] is 103% (inactive). Besides, in experiment [6], the double positive events turned out to be 64.7%. The vesicle binding response in experiment [6] is 132% (inactive). Besides, the figures for the inhibition in [7], in experiment [10] and in experiment [14] were 12.8% (inactive), 31.6% (inactive) and 8% (inactive), respectively. Also, the superoxide response (% of plate) in experiment [8] is 104% (inactive). The aptamer binding inhibition in experiment [9] was -3% (inactive). For the same compound, the response in experiment [11] was -7.78% (inactive). For the same compound, the binding (% of control) in experiment [12] is 103% (inactive). In addition, the efflux inhibition (fraction of control) in experiment [13] is 0.25 (inactive). Moreover, the differentiation response in [15] was 3.03% (inactive).

As for `O=C1N=c2ccccc2=C1c1[nH]c(=S)[nH]c1O`, the percent of DMSO control GFP in experiment [1] is 98.8% (inactive). In addition, the GFP response vs DMSO was 96.9% (inactive) in experiment [2] and 81.3% (inactive) in experiment [4]. Further, the percent response of DMSO control in [3] is 106% (inactive). In addition, the GFP response, % of DMSO in experiment [5] is 99.6% (inactive). The compound also returned a double positive events in [6] of 56.8%. Also, in [6], the vesicle binding response was 181% (inactive). Besides, the inhibition in experiment [7] was 2.56% (inactive); in experiment [10] it was 2.65% (inactive); in experiment [14], 8% (inactive). Moreover, the superoxide response (% of plate) in experiment [8] is 98.7% (inactive). Moreover, the aptamer binding inhibition in [9] was -2% (inactive). For the same compound, in [11], the response is 3.63% (inactive). In addition, in experiment [12], the binding (% of control) was 98% (inactive). For the same compound, the efflux inhibition (fraction of control) in [13] was -0.12 (inactive). The differentiation response in experiment [15] was -19.6% (inactive).

On to `CCOC(=O)c1cnc2ccccc2c1NCCO`, for which the percent of DMSO control GFP in experiment [1] is 108% (inactive). Further, the figures for the GFP response vs DMSO in experiment [2] and in experiment [4] were 99.9% (inactive) and 102% (inactive), respectively. In addition, the percent response of DMSO control in experiment [3] is 109% (inactive). In addition, in [5], the GFP response, % of DMSO is 103% (inactive). This compound also showed a double positive events in [6] of 61.1%. The vesicle binding response in experiment [6] was 186% (inactive). For the same compound, the inhibition is 1.62% (inactive) in [7], -2.19% (inactive) in experiment [10] and 7% (inactive) in experiment [14]. Also, the superoxide response (% of plate) in experiment [8] was 98.1% (inactive). For the same compound, the aptamer binding inhibition in experiment [9] is 0% (inactive). Besides, the response in experiment [11] was 5.12% (inactive). In addition, the binding (% of control) in experiment [12] was 99.8% (inactive). The efflux inhibition (fraction of control) in [13] was -0.12 (inactive). Also, in experiment [15], the differentiation response is -18% (inactive).
